Experimental findings from ChEMBL document CHEMBL4513216, “Probing the Open Global Health Chemical Diversity Library for Multistage-Active Starting Points for Next-Generation Antimalarials” (ACS Infect Dis, 2020) are described below.

Each structure is given as a SMILES string. Screen size: about 69,000 compounds; about 8,600 (12%) showed an effect of 50% or more. For the sample, strong results were picked, then their nearest neighbours and some compounds at random.

The assay relates to Plasmodium berghei. In words: Screen against P. berghei liver stage (PbLuc), transformed with Luciferase, at 10uM. It counts as functional, HepG2. Particulars: tested at 10 uM.
Turning to `CN1CCN(C[C@H]2OC[C@@H]3CCN(C(=O)c4cnccn4)C[C@@H]32)CC1`, the INHIBITION was determined as 31.4%.
For `Cc1noc(C)c1CNCC1(COc2cccnc2)C[C@@H](O)[C@@H](O)C1` (some centres undefined) the value was 27.5%.
`O=C(NCC1CCOC1)Nc1ccc(Oc2cccc(F)c2)nc1` (centres undefined): the INHIBITION came out at -8.15%.
On to `Cc1ccc(C(C)N(C)C(=O)c2ccc(=O)n(C)c2)s1` (centres undefined), for which the INHIBITION is 37.4%.
Take `CN(C)c1cc(CNC(=O)Nc2ccc(C#N)cc2)ccn1`: the INHIBITION is given as 22.1%.
For `CS(=O)(=O)N1Cc2ccccc2CC2(CCN(Cc3ccccc3)C2)C1` (centres undefined) the value was 55.7%; for `CSc1ncccc1C(=O)Nc1ccc(Cn2ccccc2=O)cc1`, 9.16%.
The same measure for `COC(=O)CN1CCC(C(=O)c2cc(F)ccc2F)CC1`: 15.3%; for `O=C(c1ccccn1)N1C[C@H]2CC[C@@H](C1)N(C(=O)Cc1cccs1)C2`: 4.13%; for `Cc1nc(CN2CCN(c3nc4c(s3)c(C)nn4C)CC2)cs1`: 73.9%.
The same measure for `CN(C)c1ccc(C(=O)Nc2cn[nH]c2)cc1`: 4.885%; for `CCNC(=O)[C@@H]1C[C@@H](N)CN1C(=O)c1[nH]c2ccccc2c1CC`: 11.5%; for `Cc1cc(NCCNS(=O)(=O)c2cccc(Cl)c2)nc(C)n1`: 24.7%.
As to `CC(C)c1n[nH]c(C2CN(CCc3cccs3)CCO2)n1` (centres undefined), the INHIBITION is reported as -21.9%.
The same measure for `O=S(=O)(C1CC1)N1CCc2ncnc(N3CCCC3)c2CC1`: -17.7%; for `COc1ccc(CN2CCc3ncnc(C4CCOC4)c3CC2)cc1` (centres undefined): 24.6%; for `CC(C)N(C)CC(=O)Nc1ccc(-n2ccc(C(N)=O)n2)cc1`: 49.3%.
For `CC(=O)N1CCOC(c2c(C(=O)O)sc3ccccc23)C1` (centres undefined) the value was -9.51%; for `COCC(=O)N1CCC2(CC1)CC(COC)N(c1ncccn1)C2` (centres undefined), -6.23%.
The same measure for `Cc1ccc(-n2ncc(C(=O)NCC3CCS(=O)(=O)C3)c2C)cc1` (centres undefined): -24.2%; for `N[C@@H]1c2ccccc2C2(CCN(c3cccc(C(F)(F)F)n3)CC2)[C@H]1O`: 88%.
Turning to `COc1cccc(-c2cc(C(=O)NCCn3nc(C)nc3C)[nH]n2)c1`, the INHIBITION was -13.6%.
The same measure for `COc1cccc(N2CCN(C(=O)c3noc4c3CCCCC4)CC2)c1`: 10.1%.
The same measure for `O=C1CC[C@H]2[C@H](CCN2C(=O)C2CCOC2)N1Cc1ccncc1` (some centres undefined): 54.7%; for `Cc1nn(C)cc1CN(C)c1nccc(-c2cn(C)nc2C)n1`: 28%.
The same measure for `Cc1nccnc1N1CC[C@@H](NC(=O)c2cnccn2)[C@H](O)C1`: -3.19%; for `COC(C)(C)CNC(=O)N1CCC(n2ccc(C(F)(F)F)n2)CC1`: 33.7%.
As for `CC(=O)NCCc1ccc(S(=O)(=O)Nc2cc(F)ccc2C)s1`, the INHIBITION came to -12.2%.
For `O=C(NCC1CCOCC1)c1cc(-c2cccnc2)c2cnccc2n1` the value was -4.87%.
Turning to `O=C(c1cnc(O)cn1)N1CCCC1c1nc2cc(F)ccc2[nH]1` (centres undefined), the INHIBITION was determined as 17.5%.
For `COCCN1CC(=O)N(C(C)C)C(C)(C)C1`, the INHIBITION is reported as -1.3%.
In the case of `O=C(Cc1c[nH]c(=O)[nH]c1=O)N1CCCCC1CCc1ccccc1` (centres undefined), the INHIBITION is -28%.
Consider `CC1(C)CC(N2CCN(C3CCCC3)C(CCO)C2)CC(C)(C)C1` (centres undefined), for which the INHIBITION is on record as -2.98%.
The same measure for `CNC(=O)[C@@H](C1CC1)N1CCC[C@H]1C(=O)NCC(C)C`: -19.6%.
For `O=C(c1ccc(=O)[nH]c1)N1C[C@H]2CC[C@@H](C1)N(Cc1ccccc1)C2` the value was -70.7%.
On to `CSCCNC(=O)c1ccc(OC2CCN(CC(C)(C)C)CC2)c(Cl)c1`, for which the INHIBITION is recorded as 52.4%.
The same measure for `N[C@H]1CN(S(=O)(=O)c2ccccc2)C[C@@H]1C1CC1`: 58.3%; for `CCC(=O)NCCNC(=O)c1nn(C)c(C)c1Cl`: -23%; for `CCC1CCCN(C(=O)Cc2csc(-c3ncccn3)n2)C1` (centres undefined): 14.7%.
On to `CC(C)S(=O)(=O)N1CCN(C(=O)c2cnn(C)c2Cl)CC1`, for which the INHIBITION amounted to 19.845%.
Take `COc1cc(NC(=O)c2ccc(C)cc2C)c(C(=O)N(C)C)cc1OC`: the INHIBITION is on record as -7.36%.
Regarding `COc1ccc(Cl)cc1Nc1nc(N)c(C(C)=O)s1`, the INHIBITION is 9.32%.
With `CS(=O)(=O)N1CCN(Cc2ccc(F)cc2Br)CC1`, the INHIBITION was 35.4%.
The same measure for `CCn1cc(C(=O)Nc2cc(C(=O)OC)ccc2C(=O)OC)cn1`: 13.3%.
The same measure for `CCOC1COC2(CCN(Cc3ccc(C)cc3)CC2)C1` (centres undefined): 17.4%; for `CN(Cc1nnc2n1CCC2)C(=O)CCc1ccc2c(c1)OCO2`: -21.8%.
For `Fc1ccc(CN[C@@H]2COC[C@H]2c2ccc(F)cc2)cc1` the value was -27.1%; for `CN(C)C(=O)Cn1cc(C(=O)NCCc2ccc(C(F)(F)F)cc2)nn1`, -25.9%.
`Cc1cc(CN(Cc2cccs2)CC2CCCO2)on1` (centres undefined): the INHIBITION is listed as 19.4%.
The same measure for `CCc1ncc(C(=O)N2CCn3c(CC)nnc3C2)s1`: 53.9%.
For `Cc1nc(O)c2nnn(C[C@H]3CCCN3C(=O)c3cccs3)c2n1` the value was 31.6%; for `CC(C)c1ncc(CN2CCC(CO)C2)cn1` (centres undefined), 8.72%; for `CC(NC(=O)N1CCC(CO)CC1)c1csc2ccccc12` (centres undefined), 55.5%.
The same measure for `COC(=O)C1C=CCN1C(=O)c1cc(COc2ccccc2)[nH]n1` (centres undefined): 9.41%; for `O=C1NCC2=Nc3ccccc3NC(c3ccccc3)C12` (centres undefined): 7.92%.
Regarding `CN(C)C(=O)CN1CCC2(CCN(C(=O)N3CCCC3)CC2)C1=O`, the INHIBITION was found to be 54.3%.
`O=C(c1ccc2ncsc2c1)N1CCC(C(=O)O)(n2cccn2)CC1`: the INHIBITION was determined as -0.529%.
As to `O=S(=O)(CCc1ccccc1Cl)CC(O)CO` (centres undefined), the INHIBITION turned out to be 35.7%.
Regarding `Cc1nc(NC(C)C)nc2c1CN(Cc1nccn1C)CC2`, the INHIBITION was found to be -4.02%.
For `CC(C)C(=O)NC1CCCN(C(=O)c2ccc(O)c(Cl)c2)C1` (centres undefined) the value was 66.2%; for `CN(C)c1ccc(C(=O)NCc2csc(Br)c2)cn1`, 1.75%.
Consider `CCN(Cc1cnn(C)c1)C[C@H]1CC[C@@H](Cc2cccc(C#N)c2)O1`, for which the INHIBITION was -15.7%.
In the case of `CN1CCN(C(=O)c2ccnc(N3CCOC(C(F)(F)F)C3)c2)CC1` (centres undefined), the INHIBITION is reported as -14.1%.
The same measure for `COCCCNC(=O)Nc1c(C)cccc1C(C)C`: -19.1%; for `O=C(Cn1c(=O)n(Cc2ccco2)c2ncccc21)NC1CC1`: 39.7%; for `Cc1noc(CN2CC=C(c3cnn(C4CCS(=O)(=O)C4)c3)CC2)n1` (centres undefined): 1.98%.
The same measure for `Cn1cc(CN2CCS(=O)(=O)C(C)(C)C2)cn1`: 44.3%.
For `CN(Cc1ccc(Cl)s1)C(=O)CN(C)C1CCc2ccccc21` (centres undefined) the value was 82.5%; for `CC(C)CCNC(=O)Cc1cnc(-n2cccc2)s1`, 37.4%.
Regarding `C[C@@H]1CN(C2(C(=O)N3CCSCC3)Cc3ccccc3C2)C[C@H](C)O1`, the INHIBITION was 73.9%.
For `COc1cccc2c3c(c(=O)[nH]c12)CCO3` the value was 20.9%.
With `CCc1nccn1C1CCCN(C(=O)c2cnn3ccc(C)nc23)C1` (centres undefined), the INHIBITION was determined as 24.6%.
The same measure for `CC(=O)N(C)Cc1ncn2c1CN(C(=O)C1CCCO1)CCC2` (centres undefined): -0.453%; for `Cc1csc(NC(=O)c2cccnc2N2CCOCC2)n1`: -3.39%.
For `CCc1nnc(Nc2cccc(C3CCN(CCO)CC3)n2)s1`, the INHIBITION is given as 55.7%.
With `CCCc1n[nH]c(C2CN(CCc3cccs3)CCO2)n1` (centres undefined), the INHIBITION amounted to -23.9%.
With `Cc1ccnc(NC(=O)C2CCCO2)c1` (centres undefined), the INHIBITION was 62.3%.
The same measure for `CC(C)c1ccc(CNC(c2ccc(F)cn2)C(C)C)cc1` (centres undefined): 48.9%; for `CNC(=O)CC1CC2(CCNCC2)c2cc(F)ccc21` (centres undefined): 44.8%; for `COc1cccc(S(=O)(=O)CCN2CCN(CC(F)F)CC2)c1`: 28.2%.
With `CC(NC(=O)c1ccc(F)cc1F)c1cnn(C)c1` (centres undefined), the INHIBITION turned out to be 33.3%.
With `CC(=O)N1CCN(C(=O)CN2CCCC2c2c(C)nn(C)c2C)CC1` (centres undefined), the INHIBITION turned out to be 50.1%.
For the molecule `COc1cc(C)c(NC(=O)CCn2cccc2)cc1OC`, the INHIBITION was -23.2%.
For `COc1cccc(-n2cc(-c3ccnc(NC(CO)C(C)C)n3)cn2)c1` (centres undefined) the value was -40.6%; for `CS(=O)(=O)c1ccc(CNC(=O)N2CCC(C(N)=O)CC2)cc1`, -60.8%; for `COCCN1CCOCC12CCN(C(=O)c1ccncc1)CC2`, 47.4%.
The same measure for `CCc1ccc(O)c(C(=O)NC2CCN(Cc3ccncc3)CC2)c1`: 48.9%.
For `CC(=O)NCCNC(=O)N(C)Cc1ccc2c(c1)OCCO2` the value was 56.6%.
As to `Cc1nc(C(=O)N2CCOCC2)cc(N2CCC(C(N)=O)CC2)n1`, the INHIBITION was determined as 56.1%.
On to `CC(c1cc(F)ccc1F)N(C)C(=O)NCc1ccnc(N(C)C)c1` (centres undefined), for which the INHIBITION is 21.6%.
Turning to `CC(C)Cc1nc(CN2CCOC(Cn3cncn3)C2)no1` (centres undefined), the INHIBITION was 15.3%.
The same measure for `Fc1cccc(-c2nnn3c2COC(CNc2ncccn2)C3)c1` (centres undefined): 54.4%; for `O=C1CO[C@@H]2CN(Cc3cccs3)C[C@H]2N1CC1CC1`: 24.5%; for `CN1C(=O)CC(C(=O)O)C12CCN(Cc1cc(Cl)ccc1F)CC2` (centres undefined): 50.5%.
The same measure for `C=C(C)Cn1cc(C(N)=O)nc1C1CC1`: -6.67%; for `Cc1ccc(C(=O)N2CC(C(N)=O)O[C@H](C)C2)c(F)c1` (some centres undefined): -110%.
On to `CCOCc1cnc2n1CCN(C(=O)C1=CCCC1)C2C` (centres undefined), for which the INHIBITION was determined as 5.96%.
For `CN(CCCO)Cc1cc(Cl)ccc1OCC(O)CN1CCCCCC1` (centres undefined) the value was -50.7%; for `CN(C)[C@H]1CCCCN(Cc2cnc(NCc3ccccc3)nc2)C1`, 57.5%.
For the molecule `CN(C)C(=O)c1nnc2ccc(N3CCOCC3)cc2n1`, the INHIBITION stood at -13.9%.
Take `Cc1ccsc1CN(C)C(=O)c1cc2c([nH]c1=O)CCCC2=O`: the INHIBITION is -1.95%.
For `CN(CC(F)(F)F)C(=O)CNC(=O)N1CCCC(C(F)(F)F)C1` (centres undefined) the value was 18.6%; for `CC(=O)N1CCN(CCNS(=O)(=O)c2ccc(C)c(F)c2)CC1`, -3.95%.
Take `O=C1CC(c2cccnc2)c2c(c(C(=O)O)cn2-c2ccccc2F)N1` (centres undefined): the INHIBITION is recorded as 19.4%.
For `CC(C)(C)c1cc(=O)n2c(n1)SCC(C(=O)NCc1ccccn1)C2` (centres undefined) the value was 29.1%.
For the molecule `Cc1ccc(S(=O)(=O)N2CCC3(CC(C(=O)NCC(C)C)=NO3)C2)cc1` (centres undefined), the INHIBITION is -10.2%.
Consider `COc1ccccc1C1(CNc2cn[nH]c(=O)c2Cl)CC1`, for which the INHIBITION came to -22.2%.
The same measure for `CC1(C(=O)NC2CCCC2)CCCN(c2ncccn2)C1` (centres undefined): 0.301%; for `COc1ccc(CC(C)(O)CNC(=O)Cc2ccc(F)cc2)cc1` (centres undefined): 77.6%.
